Results filed as inconclusive are left out. Active and inactive are the calls of the source. Calls come from the whole dose curve; as a rule, active = well fitted cell-killing curve with a large enough effect in the repeat runs; inconclusive = weak or mixed curves, or effect the other way; inactive = flat fitted curve, though single readings scatter.
Experiment: qHTS assay to identify small molecule agonists of the androgen receptor (AR) signaling pathway in the presence of an antagonist - cell viability counter screen (AID 1259379); note: nearly all actives have a fitted effect of over 25% in size
Conditions: MDA-kb2 viability, CellTiter-Fluor, 16 h; series mostly up to 92.4 µM; activity change, negative = cytotoxicity: at the top concentration
Text: National Center for Advancing Translational Sciences [NCATS]
NIH Chemical Genomics Center [NCGC]
U.S. Environmental Protection Agency [EPA]
National Institutes of Environmental Health Sciences [NIEHS]
National Toxicology Program [NTP]
U.S. Food and Drug Administration [FDA]
Androgen receptor (AR) is an important member of nuclear receptor family. Its signaling plays a critical role in AR-dependent prostate cancer and other androgen related diseases. Considerable attention has been given in the past decades to develop methods to study and screen for the environmental chemicals that have the potential to interfere with metabolic homeostasis, reproduction, developmental and behavioral functions. Therefore AR binding assay for screening against androgen agonists and antagonists can be used to identify potential endocrine disruptors.
MDA-kb2 cells (from ATCC, deposited by Wilson et al.) are human breast carcinoma cells that were stably transfected with a luciferase reporter gene under control of the MMTV promoter that contains response elements for both androgen receptor (AR) and glucocorticoid receptor (GR). This particular screening for measuring luciferase reporter gene activity using MDA-kb2 cells against Tox21 10K library compounds is a confirmation study on agonist mode screening in the presence of AR-antagonist compound (Nilutamide) at 3.0uM final concentration. The cytotoxicity of the compounds was tested in parallel by measuring the cell viability using CellTiter-Fluor assay system (Promega, Madison, WI) in the same wells.
Tox21 Assay Protocol Summary:
MDA-kb2 cells (cells cultured without CO2) were dispensed at 3,000 cells/well in 4uL of culture medium into white wall/solid-bottom 1536-well plates (Corning Life Sciences, Corning, NY) using a Multidrop Combi (Thermo Fisher Scientific Inc., Waltham, MA) dispenser. The assay plates were incubated at 37C and 0% CO2 for 5hr. One uL of 3.0uM (final concentration) Nilutamide or assay buffer was added using two separate tips of Flying Reagent Dispenser (FRD, Aurora Discovery, San Diego, CA). Then 23nL of compounds dissolved in DMSO at 15 concentrations and positive controls were transferred to the assay plates using a Pintool station (Wako, San Diego, CA). The assay plates were incubated at 37C and 0% CO2 for 16 hr. After 15hr incubation at 37C, 1uL/well CellTiter-Fluor reagent (Promega Corporation) was added to each well of the assay plates using FRD. After 1hr incubation at 37C and 0% CO2, the fluorescence signal was measured using a ViewLux plate reader (PerkinElmer, Shelton, CT).
In the case of CC(=O)N[C@@H](Cc1ccc(O)cc1)C(=O)O, the “activity change, negative = cytotoxicity” value is reported as 0.125% [at 42.5 µM] (inactive).
In the case of CCC(Cl)CC(Cl)C(Cl)C(Cl)C(Cl)C(C)Cl (stereo not given), the activity change, negative = cytotoxicity is reported as 2.03% [at 19 µM] (inactive).
For COc1ccc(C2C(=O)c3ccccc3C2=O)cc1, the “activity change, negative = cytotoxicity” value was -3.84% [at 42.5 µM] (inactive).
With CCCC(=O)OC(=O)CCC the “activity change, negative = cytotoxicity” value was 0.568% (inactive).
For Nc1ccc(N=Nc2ccc(N)cc2)cc1, the Potency was 27.3 µM (active).
With O=C(O)c1ccc(O)cc1O the “activity change, negative = cytotoxicity” value was 1.99% (inactive).
With CC1CCc2nccnc21 (stereo not given) the “activity change, negative = cytotoxicity” value was -1.43% (inactive).
With COC(OC)OC the “activity change, negative = cytotoxicity” value was 2.37% (inactive).
With CC(C)(C(=O)c1cccnc1)c1cccnc1 the “activity change, negative = cytotoxicity” value was 3.35% [at 42.5 µM] (inactive).
In the case of O=C1[C@@H]2[C@H]3CC[C@H](C3)[C@@H]2C(=O)N1CCCCN1CCN(c2ncccn2)CC1, the “activity change, negative = cytotoxicity” value is reported as -1.99% [at 42.5 µM] (inactive).
In the case of C1CCCCC1, the “activity change, negative = cytotoxicity” value is reported as 2.87% (inactive).
In the case of BrC(Br)C(Br)Br, the “activity change, negative = cytotoxicity” value is reported as -0.403% (inactive).
For c1ccc(CNc2ncnc3c2ncn3C2CCCCO2)cc1 (stereo not given), the “activity change, negative = cytotoxicity” value was 0.366% (inactive).
With COc1cc(S(=O)(=O)Nc2ccccc2)c(OC)cc1N the “activity change, negative = cytotoxicity” value was -4.31% (inactive).
For CCC(=O)OCc1ccc(OC)cc1, the “activity change, negative = cytotoxicity” value was 1.92% (inactive).
In the case of O=[N+]([O-])C1(Br)COCOC1, the “activity change, negative = cytotoxicity” value is reported as -7.3% (inactive).
For CCOC(=O)c1ccc(NC(=O)CN2CCCCC2)cc1, the “activity change, negative = cytotoxicity” value was -2% [at 42.5 µM] (inactive).
For Nc1ccn([C@H]2CS[C@@H](CO)O2)c(=O)n1, the “activity change, negative = cytotoxicity” value was -0.19% (inactive).
In the case of CCCc1nc2c(C)cc(-c3nc4ccccc4n3C)cc2n1Cc1ccc(-c2ccccc2C(=O)O)cc1, the “activity change, negative = cytotoxicity” value is reported as -5.02% [at 42.5 µM] (inactive).
In the case of CC1CCCC(=O)C1=O (stereo not given), the “activity change, negative = cytotoxicity” value is reported as 0.728% (inactive).
With CC1CCCO1 (stereo not given) the “activity change, negative = cytotoxicity” value was 0.667% (inactive).
In the case of CC(C)COC(=O)c1ccc(O)cc1, the “activity change, negative = cytotoxicity” value is reported as 1.03% (inactive).
With CCN(Cc1cccc(S(=O)(=O)O)c1)c1ccc(C(=C2C=CC(=[N+](CC)Cc3cccc(S(=O)(=O)O)c3)C=C2)c2ccc(O)cc2S(=O)(=O)[O-])cc1 the Potency was 16.6 µM (active).
In the case of O=C(O)c1cc(Cl)cc(Cl)c1O, the “activity change, negative = cytotoxicity” value is reported as -0.534% (inactive).
For C=C(C)C(=O)OCCC(F)(F)C(F)(F)C(F)(F)C(F)(F)C(F)(F)C(F)(F)F, the “activity change, negative = cytotoxicity” value was 1.61% (inactive).
For C=CC(=O)NC(C)C, the “activity change, negative = cytotoxicity” value was -0.245% (inactive).
With C=Cc1ccc(OC(C)=O)cc1 the “activity change, negative = cytotoxicity” value was -2.6% (inactive).
With CO[C@@H]1[C@@H](OC)[C@H](C)[C@@](O)(CC(=O)O)O[C@H]1[C@H](C)[C@H]1O[C@@]2(CC[C@@](C)([C@H]3CC[C@@](C)([C@@H]4O[C@@H]([C@H]5O[C@](C)(O)[C@H](C)C[C@@H]5C)C[C@@H]4OC4C[C@H](OC)[C@@H](OC)[C@H](C)O4)O3)O2)C[C@H](O)[C@H]1C (stereo not given in full) the Potency was 1.68 µM (active).
With Cc1ccc(Cl)cc1N the “activity change, negative = cytotoxicity” value was 0.769% (inactive).
With CC(=O)Oc1cccc(O)c1 the “activity change, negative = cytotoxicity” value was 2.06% [at 42.5 µM] (inactive).
In the case of O=NN(CCCl)C(=O)NCCCl, the “activity change, negative = cytotoxicity” value is reported as -0.499% [at 42.5 µM] (inactive).
For COc1cc(NC(C)CCCN)c2ncccc2c1 (stereo not given), the “activity change, negative = cytotoxicity” value was -7.27% [at 42.5 µM] (inactive).
For Cc1cc([N+](=O)[O-])ccc1N, the Potency was 53.8 µM (active).
With CC(C)COC(=O)COc1cc(Cl)c(Cl)cc1Cl the “activity change, negative = cytotoxicity” value was 4.7% (inactive).
In the case of C[C@H](CS)C(=O)N1CCC[C@H]1C(=O)O, the “activity change, negative = cytotoxicity” value is reported as 1.24% [at 42.5 µM] (inactive).
For CC[C@H]1OC(=O)[C@H](C)[C@@H](O[C@H]2C[C@@](C)(OC)[C@@H](O)[C@H](C)O2)[C@H](C)[C@@H](O[C@@H]2O[C@H](C)C[C@H](N(C)C)[C@H]2O)[C@](C)(O)C[C@@H](C)/C(=N\OCOCCOC)[C@H](C)[C@@H](O)[C@]1(C)O, the “activity change, negative = cytotoxicity” value was -4.26% [at 42.5 µM] (inactive).
In the case of CN1CCCN(C(c2ccccc2)c2ccc(Cl)cc2)CC1 (stereo not given), the Potency is reported as 26.6 µM (active).
For COc1ccc(-n2nc(C(F)F)cc2-c2ccc(S(C)=O)cc2)cc1 (stereo not given), the “activity change, negative = cytotoxicity” value was -2.08% (inactive).
For CCCCCCCCCCCCCCCCCC(=O)OCC(CC)CCCC (stereo not given), the “activity change, negative = cytotoxicity” value was 1.61% (inactive).
For Cc1ccc2c(c1)CCCN2, the “activity change, negative = cytotoxicity” value was 1.44% (inactive).
% is set by controls: 0 for no effect and ±100 for the full control effect; potency is the fitted concentration of half-maximal effect.
